According to PubChem BioAssay (Tox21):
Records with an inconclusive call do not appear. A call without a number means that no potency is given here. The source made the active and inactive calls. Calls follow the shape of the full dose curve.

Experiment: qHTS assay for small molecule agonists of the p53 signaling pathway - cell viability (AID 651633); also: nearly all actives have a fitted effect of over 30% in size
Settings: p53RE-bla HCT-116 viability, ATP luminescence, 16 h; series mostly up to 83.3 µM
Text: National Center for Advancing Translational Sciences [NCATS]
NIH Chemical Genomics Center [NCGC]
U.S. Environmental Protection Agency [EPA]
National Institutes of Environmental Health Sciences [NIEHS]
National Toxicology Program [NTP]
U.S. Food and Drug Administration [FDA]
p53, a tumor suppressor protein, is activated following cellular insult, including DNA damage and other cellular stresses. The activation of p53 regulates cell fate by inducing DNA repair, cell cycle arrest, apoptosis, or cellular senescence. The activation of p53, therefore, is a good indicator of DNA damage and other cellular stresses. […] The activation of the reporter gene under culture conditions can be detected by fluorescence intensity. This cell line was used to screen the Tox21 compound library in a 1536-well plate format and to identify agonists that activate the p53 signaling pathway.
Tox21 Assay Protocol Summary:
The p53RE-bla cells were dispensed at 4,000 cells/5 ul/well in 1536-well black wall/clear bottom plates using a Multidrop dispenser. After the assay plates were incubated at a 37 C/5% CO2 incubator for 5 hours, 23 nL of compounds dissolved in DMSO, positive controls or DMSO only was transferred to the assay plate by a pin tool. The plates were incubated at 37 C for 16 hours. After 1 uL of LiveBLAzerTM B/G FRET substrate was added using a Flying Reagent Dispenser, the plates were incubated at room temperature for 2 hours, and fluorescence intensity was measured by an Envision plate reader.
For cell viability readout that measures cytotoxicity, 4 ul/well of CellTiter-Glo reagent was added into the assay plates using a Flying Reagent Dispenser. After 30 min incubation at room temperature, the luminescence intensity in the plates was measured using a ViewLux plate reader.
Potency is read from the fitted curve at half-maximal effect.

Row | Structure (SMILES) | Potency
1 | CCc1cc(OC)c(C[C@@H](C)N)cc1OC | inactive
2 | C#CCN1CC(=O)N(COC(=O)C2C(C=C(C)C)C2(C)C)C1=O (stereo not given) | inactive
3 | CN1CCCC(=C(c2cccs2)c2cccs2)C1 | inactive
4 | C1CN(P2(N3CC3)=NP(N3CC3)(N3CC3)=NP(N3CC3)(N3CC3)=N2)CCO1 (stereo not given) | inactive
5 | CCN(CC)CCO[C@H]1CC[C@@]2(C)C(=CC[C@@H]3[C@@H]2CC[C@]2(C)C(=O)CC[C@@H]32)C1 | inactive
6 | OC(c1ccccc1)(c1ccccc1)C1CN2CCC1CC2 (stereo not given) | inactive
7 | CCC(=O)O[C@]1(c2ccccc2)CCN(C)C[C@H]1C | inactive
8 | C[C@]12CC[C@H](OS(=O)(=O)O)CC1=CC[C@@H]1[C@@H]2CC[C@]2(C)C(=O)CC[C@@H]12 | inactive
9 | CN1C(=O)CC(=O)N(c2ccccc2)c2cc(Cl)ccc21 | inactive
10 | O=C1Nc2ccc(Cl)cc2C(c2ccccc2Cl)=NC1O (stereo not given) | inactive
11 | COc1ccc2c3c1O[C@H]1[C@@H](O)C=C[C@H]4[C@@H](C2)NCC[C@@]341 | inactive
12 | C=CCN(C1=NCCN1)c1c(Cl)cccc1Cl | inactive
13 | CC(C)C[C@H](CN)CC(=O)O | inactive
14 | COC(=O)[C@H]1[C@@H](OC(=O)c2ccccc2)C[C@@H]2CC[C@H]1N2C | inactive
15 | Cc1cc(C(C)(C)c2ccc(O)c(C)c2)ccc1O | inactive
16 | CC(C)=CCN1CC[C@]2(C)c3cc(O)ccc3C[C@H]1[C@H]2C | inactive
17 | C[C@]12CC[C@H](O)C[C@H]1CC[C@@H]1[C@@H]2CC[C@]2(C)[C@@H](c3ccc(=O)oc3)C[C@H]3O[C@]132 | 750 nM (active)
18 | C[C@]12N[C@H](Cc3ccccc31)c1ccccc12 | inactive
19 | C[C@]12CC[C@H]3[C@@H](CCC4=C(O)C(=O)CC[C@@H]43)[C@@H]1CC[C@@H]2OC(=O)CCC1CCCC1 | inactive
20 | O=c1[nH]cc(N(CCCl)CCCl)c(=O)[nH]1 | inactive

Row | Structure (SMILES) | Potency
21 | C[C@]12C[C@H]3S[C@H]3C[C@@H]1CC[C@@H]1[C@@H]2CC[C@]2(C)[C@@H](O)CC[C@@H]12 | inactive
22 | C=CCC1([C@@H](C)CCC)C(=O)NC(=O)NC1=O | inactive
23 | NC(=O)CN1CC(O)CC1=O (stereo not given) | inactive
24 | CC1(C)[C@H](C=C(Cl)Cl)[C@H]1C(=O)OCc1c(F)c(F)cc(F)c1F | inactive
25 | COc1ccc2c3c1O[C@H]1C(=O)CC[C@H]4[C@@H](C2)N(C)CC[C@]314 | inactive
26 | C[C@]12CCC(=O)C=C1C=C[C@@H]1[C@@H]2CC[C@@]2(C)[C@H]1CC[C@@]2(O)CCC(=O)O | inactive
27 | C[N+]1([O-])[C@@H]2CC[C@H]1CC(OC(=O)C(CO)c1ccccc1)C2 (stereo not given in full) | inactive
28 | C=CCC1(C(C)CCC)C(=O)N=C(S)NC1=O (stereo not given) | inactive
29 | COc1ccc2c(c1)C13CCCC[C@@H]1C(C2)N(C)CC3 (stereo not given in full) | inactive
30 | C[C@H]1[C@H]2Cc3ccc(O)cc3[C@]1(C)CCN2CCc1ccccc1 | inactive
31 | C[N+]1([O-])[C@@H]2CC(OC(=O)[C@H](CO)c3ccccc3)C[C@H]1[C@@H]1O[C@@H]12 (stereo not given in full) | inactive
32 | c1cc2c(c(NC3=NCCN3)c1)CCCC2 | inactive
33 | O=C1OC2(c3cc(Br)c(O)cc3Oc3c2cc(Br)c(O)[c]3[Hg])c2ccccc21 (stereo not given) | inactive
34 | CN[C@@]1(c2ccccc2Cl)CCCCC1=O | inactive
35 | COc1ccc(OC)c([C@@H](O)[C@H](C)N)c1 | inactive
36 | CCC1(c2ccccc2)C(=O)NC(=O)N(C)C1=O (stereo not given) | inactive
37 | CC(=O)Oc1ccc2c3c1O[C@H]1[C@@H](OC(C)=O)C=C[C@H]4[C@@H](C2)N(C)CC[C@@]341 | inactive
38 | C[C@@H](Cc1ccccc1)NCCC(c1ccccc1)c1ccccc1 | inactive
39 | CCCCNCC(O)c1ccc(O)cc1 (stereo not given) | inactive
40 | F/C(COc1ccc2c(c1)[nH]c1ccccc12)=C1/CN2CCC1CC2 | inactive
